Measurements as given in PubChem BioAssay AID1868 (National Center for Advancing Translational Sciences (NCATS), 2009).
Out of some 270,000 compounds screened, about 20 (0.007%) were called active. The call rests on the fitted dose curve; in most records, active means well fitted inhibition curve with a large enough effect; inconclusive means small, poorly fitted or top-dose-only effect, or effect the other way; inactive means flat fitted curve, though single readings scatter. These entries were drawn from the full list.

target: Galactokinase (Homo sapiens) (UniProt P51570); experiment: qHTS Assay for Inhibitors of Human Galactokinase (GALK); details: Purified GALK, Kinase-Glo residual ATP luminescence; series mostly up to 57.5 µM; activity change, negative = inhibition: at the top concentration
Description: NIH Molecular Libraries Probe Production Centers Network [MLPCN] NIH Chemical Genomics Center [NCGC] MLPCN Grant: R03 MH085689-01 Assay Submitter (PI): Kent Lai (University of Utah School of Medicine, 50 N Mario Capecchi Drive, Salt Lake City, UT 84132) NCGC Assay Overview: Inherited deficiency of galactose-1-phosphate uridyltransferase (GALT) can result in a potentially lethal disorder called Classic Galactosemia (OMIM 230400). Several lines of evidence indicate that an elevated level of galactose-1-phosphate (gal-1-p), the product of galactokinase (GALK), is a major, if not sole, pathogenic mechanism in patients with classic galactosemia. Therefore, finding inhibitors of GALK is a potential novel therapy for this inherent metabolic disease and is the long term goal of this project. GALK (provided by the assay submitter) was assayed using ATP and D-(+)-Galactose (Sigma-Aldrich cat# G0750) as substrates. Promega Kinase-Glo Plus (cat# V3774) technology was used to detect the residual ATP following kinetic reaction. Briefly, the Kinase-Glo Plus contains Ultra-Glo [2] luciferase and D-luciferin which generates a bioluminescence signal from the remaining ATP.
NCGC Assay Protocol Summary: Three uL/well of ATP-buffer solution (35 uM ATP, 20mM HEPES pH8.0, 5 mM MgCl2, 60 mM NaCl, 1 mM DTT, 0.01% BSA final concentration) was dispensed into 1536-well, assay plates (Greiner, solid white medium-binding plates) with Aurora Discovery BioRAPTR Flying Reagent Dispenser (FRD; Beckton-Dickenson). Compound solution (23 nL) was transferred to the assay plate using the Kalypsys 1536-pin tool. One uL/well GALK-galactose solution (5 nM GALK, 100 uM galactose, 20 mM HEPES pH8.0, 5 mM MgCl2, 60 mM NaCl, 1 mM DTT, 0.01% BSA final concentration) was then added using the FRD yielding a total kinase reaction volume of 4 uL/ well. After 1 hour of room temperature incubation, 4 uL Kinase-Glo Plus reagent was added for a final assay volume of 8 uL/ well. Luminescence was detected with the ViewLux plate reader (Perkin Elmer, Waltham, MA) after 10 min incubation using a 1 sec exposure time and 2x binning.
On the % scale 0 is the no-effect control and ±100 the full control effect.

Galactokinase (Homo sapiens), sequence (P51570 whole entry, looked up): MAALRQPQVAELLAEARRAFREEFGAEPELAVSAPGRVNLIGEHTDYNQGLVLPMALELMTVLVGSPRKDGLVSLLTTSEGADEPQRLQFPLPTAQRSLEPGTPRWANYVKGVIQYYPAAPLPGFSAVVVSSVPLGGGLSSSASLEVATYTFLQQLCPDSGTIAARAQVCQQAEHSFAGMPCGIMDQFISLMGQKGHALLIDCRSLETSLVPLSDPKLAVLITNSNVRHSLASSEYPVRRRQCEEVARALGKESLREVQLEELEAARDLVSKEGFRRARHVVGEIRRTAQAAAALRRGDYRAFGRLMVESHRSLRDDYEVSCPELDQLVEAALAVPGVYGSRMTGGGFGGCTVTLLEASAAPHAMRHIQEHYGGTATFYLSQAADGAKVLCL

Activity change, negative = inhibition, inactive:
COc1cccc(NC(=O)C(=O)c2cn(CC(=O)N3CCOCC3)c3ccccc23)c1 0.368%
CCOC(=O)C1CCCN(CCSc2ccc(C)cc2)C1 (stereo not given) -3.07%
O=C(Nc1ccc(S(=O)(=O)NCC2CCCO2)cc1)c1ccc(F)cc1 (stereo not given) -2.11%
Cc1ccccc1NC(=S)NC(=O)Cc1ccc(Cl)cc1 7.47%
COCCN1CCN(C(=O)c2cc(COc3ccc(F)cc3Cl)on2)CC1 5.12%
COc1ccc(N(C(=O)c2snc(C(N)=O)c2N)C(C(=O)NC2CCCC2)c2ccc(C)o2)c(OC)c1 (stereo not given) -1.02%
O=C(CCl)NNc1nc(-c2ccccc2)c2cc(Cl)ccc2n1 0.907%
CCOC(=O)Nc1ccc2c(c1)N(C(=O)CCCl)c1ccccc1[S@]2=O -2.31%
NC(=O)CSc1nnc(NC(=O)c2ccc(Br)o2)s1 3.28%
CN(C(=O)CCN1C(=O)/C(=C/c2ccccc2F)SC1=S)C1CCS(=O)(=O)C1 (stereo not given) 7.27%
O=C(CC(n1cncn1)C(Cl)(Cl)Cl)c1ccc([N+](=O)[O-])cc1 (stereo not given) 1.45%
Cc1ccc(NC(=O)CSc2cccc3cccnc23)c(C)c1 -1.71%
Cc1ccc(/C=N/NC(=O)c2cc3ccccc3cc2O)o1 0.24%
COc1ccc(OCc2cc(C(=O)N3CCCC3)no2)c2ccccc12 -7.05%
COc1ccccc1C(=O)NC(=S)Nc1ccccc1N1CCCCC1 -4.03%
COc1ccc([N+](=O)[O-])cc1N(CC(=O)Nc1ccccc1C(=O)N1CCOCC1)S(C)(=O)=O 2.62%
COc1cccc(C(=O)N/N=C(\C)c2cccc(NC(=O)c3ccc(F)cc3)c2)c1OC -11.7%
Oc1ccccc1-c1cc(-c2ccc(Cl)cc2)n[nH]1 -6.23%
CCSc1nc2sc3c(c2c(=O)n1-c1ccc(C)cc1)CCN(C)C3 -3.96%
COc1ccc(NCCc2ccccn2)cc1 -1.27%
Cc1ccc(NS(=O)(=O)c2ccc3c(c2)oc(=O)n3C)c(C)c1 2.68%
O=C(Nc1cccc(Cl)c1Cl)c1ccccc1NC(=O)C1CC=CCC1C(=O)O (stereo not given) -4.93%
S=C(Nc1ccc(Cl)cc1Cl)N1CCCC1 0.847%
O=C(Nc1ccnn1C1CCN(Cc2cccc(OCCO)c2)CC1)C1CCCC1 3.25%
CC(C)(C)c1ccc(Cn2nnc3c(=O)[nH]c(C4CCCN(C(=O)c5ccco5)C4)nc32)cc1 (stereo not given) -1.13%
CCc1ccccc1OCC(=O)Nc1ccc2c(c1)OCCO2 13.3%
O=[N+]([O-])c1ccc2c(c1)Nc1nc3ccccc3nc1N2 6.04%
CC1CN(C(=O)CCC(=O)NCCCN2CCC(Cc3ccccc3)CC2)c2cc(Cl)ccc2O1 (stereo not given) -0.958%
Cc1ccc(CSc2nsc(C)c2C#N)cc1 -1.65%
CC(=O)c1ccc(NC(=O)c2sc3nc4n(c(=O)c3c2C)CCCCC4)cc1 3.59%
